# HT1080-NT tox = kills 2HG-producing HT-1080-NT fibrosarcoma cells; HT-1080-NT fibrosarcoma viability, CellTiter-Glo ATP luminescence, 48 h; hit rate 1.6% among 360,000; Potency, µM (highest dose often 46.1 µM), without a hit: at the top dose activity, negative = less viability, actives largely listed as cytotoxic;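 also: NT is the 2HG producing partner of a matched IDH1 knockdown line; potency is read from the fitted curve at half-maximal effect; 0% = DMSO-treated cells and -100% = media-only wells without cells; nearly all actives have a fitted effect of over 55% in size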
#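 Read-out is CellTiter-Glo luminescence after 10 minutes at room temperature, following 48 hours' compound treatment of HT-1080-NT cells (750 cells/well, RPMI, 5% FBS, 37 degrees C).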
# IL1B secr inh = inflammasome signaling inhibition, IL-1 beta readout. THP-1 LPS/ATP IL-1B secretion, AlphaLISA, 16 h; active compounds read low. hit rate 4.7% among 360,000. activity change, % at 57.5 µM; in the data active = activity change below about -50%; inconclusive = mostly about -30% to -49%
#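 Secreted IL-1B measured by AlphaLISA bead assay after 16 h compound exposure of THP-1 cells; compounds (final up to 57.5 uM) added 1 h before LPS (250 ng/mL) and ATP (1.25 mM) stimulation; lower signal means less secretion.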
# TDP1 cell noCPT = qHTS for Inhibitors of human tyrosyl-DNA phosphodiesterase 1 (TDP1): qHTS in cells in absence of CPT; Potency, µM (top dose mostly 46.2 µM), without a hit: top-dose activity change, negative = growth inhibition, hits mostly inhibitors; AID 686978, 2013; hit rate 15% among 420,000; DT40 Tdp1-/- hTDP1 cells, no CPT, ATP luminescence, 48 h; also: potency is read from the fitted curve at half-maximal effect; nearly all actives have a fitted effect of over 55% in size
#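 Seeded 400 DT40-hTDP1 cells/well (vehicle DMSO, no 20 nM CPT); pinned compounds; ≥48 hr at 37 °C; CellTiter-Glo luminescence as viability measure.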
# HT1080 IDH1KD tx = kills HT-1080 cells with IDH1 knockdown; HT-1080 IDH1 knockdown viability, ATP luminescence, 48 h; Potency, µM (top dose mostly 46.1 µM), inactives show top-dose activity, negative = toxicity, actives largely listed as cytotoxic; hit rate 2% among 360,000; AID 686971;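 also: potency is read from the fitted curve at half-maximal effect; 0% = DMSO wells and -100% = cell-free medium wells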
#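 HT-1080-IDH1KD cells (IDH1 knocked down), 750/well in RPMI with 5% FBS, treated with compound 48 h at 37 degrees C. Viability by CellTiter-Glo luminescence, normalised to DMSO and no-cell wells; concentration-response curves classed.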
# TDP1 cell CPT = DT40-hTDP1 cell growth loss with CPT; chicken DT40 Tdp1-/-;hTDP1 cells + 20 nM CPT, ATP luminescence, 48 h; Potency, µM (doses to about 46.2 µM), without a hit: at the top dose activity change, negative = growth inhibition, most hits filed as inhibitors; hit rate 12% among 420,000; AID 686979; also: potency is read from the fitted curve at half-maximal effect; nearly all actives have a fitted effect of over 55% in size
#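 Cell growth measured by CellTiter-Glo luminescence after a minimum 48 h, 37 C compound exposure with 20 nM CPT in Tdp1-knockout DT40 cells stably expressing hTDP1, seeded 400/well; qHTS titration format.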
# The depositor's hits bear a star; ? = inconclusive; . = no result shown. An excerpt weighted towards active compounds, which were near 19% of everything screened. Unless noted, calls follow the shape of the dose curve; as a rule, active = well fitted curve in the direction sought with a large enough effect; inconclusive = small, poorly fitted or top-dose-only effect, or another doubt; inactive = no such curve, though single readings can be large; an effect the other way counts as inactive or inconclusive. Unless noted, % is scaled to controls: 0 for no effect and ±100 for the full control effect.
SMILES,HT1080-NT tox,IL1B secr inh,TDP1 cell noCPT,HT1080 IDH1KD tx,TDP1 cell CPT
CS(=O)(=O)N1CCc2cc(C(=O)Nc3ccc(COCC(F)(F)F)cc3)ccc21,-24%,2,?,-4%,18µM*
COc1ccc(-n2c(-c3ccc(Br)cc3)c[n+]3c2CCC3)cc1,?,-67*,4.6µM*,?,18µM*
O=C(CN1C(=O)/C(=C2/SC(=S)N(CCS(=O)(=O)O)C2=O)c2ccccc21)Nc1cccc(Br)c1,1%,12,-18%,2%,5%
COc1cccc(C2=NS(=O)(=O)N(C)C(C(=O)Nc3cccc(O)c3)=C2)c1,.,.,16µM*,.,15µM*
C/C(=N\NC(=O)c1ccoc1C)c1cccc2ccccc12,9%,41,?,1%,?
CCc1ccc(NC(=O)c2ccc3[nH]c(C)c(C)c3c2)cc1,.,.,-12%,.,-12%
Cc1sc2nc(C3CC3)nc(N3CCN(C(=O)c4ccc(F)cc4)CC3)c2c1C,?,-60*,23µM*,?,?
COC(=O)c1ccc(NC(=O)Cn2c(-c3nonc3N)nc3ccccc32)cc1,-6%,-6,-13%,-13%,?
Cc1c(Cl)cccc1N=Cc1ccc([N+](=O)[O-])s1,13µM*,-102*,?,10µM*,?
COc1ccc(-n2nc(C(=O)NCC(=O)NCc3ccc(F)cc3)c3ccccc3c2=O)cc1,-22%,-8,18µM*,-4%,-26%
COc1ccc2sc(N(CCCN(C)C)C(=O)c3ccc(S(=O)(=O)N4CCCC4)cc3)nc2c1,-4%,?,-17%,-5%,-23%
CN(C)C(CNc1ccc(C(F)(F)F)cc1[N+](=O)[O-])c1ccccc1 (centres undefined),-2%,-79*,?,-3%,?
COCC1CCN(C(=O)c2ccc3nc(Cc4cccc(Cl)c4)oc3c2)CC1,-3%,-9,18µM*,-8%,21µM*
COC(=O)[C@]1(C)N[C@H](c2ccc(SC3CCCCC3)c(OC)c2)[C@@H]2C(=O)N(C)C(=O)[C@@H]21,6%,2,12µM*,-1%,?
Cc1cccn2c(=O)c(/C=C(\C#N)C(N)=O)c(N3CCN(c4ccccc4)CC3)nc12,-27%,3,6.5µM*,?,?
Cc1ccc(S(=O)(=O)N(CC(O)CN2CCCC2)c2ccccc2)cc1 (centres undefined),-5%,7,0%,5%,-17%
CC(C)C(=O)N1c2ncnn2C2(CCCCC2)[C@@H]2CCCC[C@@H]21,.,.,10µM*,.,16µM*
C=CCc1ccccc1OCC(O)CNC(C)C (centres undefined),-16%,-70*,-9%,4%,-15%
Cc1ccc(CNC(=O)CSc2nc3ccsc3c(=O)n2-c2ccc(C(=O)O)cc2)cc1,.,.,4%,.,18%
CCCc1nc(SCC(=O)N2CCCC2)c2ccccc2n1,-2%,1,?,0%,-7%
CCOc1ccc(C(=O)C(C)OC(=O)CN2C(=O)NC(C)(C)C2=O)cc1 (centres undefined),3%,22,?,0%,-10%
Cc1c(C(=O)Nc2cccc(N(C)S(C)(=O)=O)c2)cccc1[N+](=O)[O-],2%,42,-20%,0%,-23%
Oc1ccc(N2CCN(Cc3cc4c(cc3Br)OCCO4)CC2)cc1,-17%,-2,23µM*,-25%,?
Cc1ccc2cccc(NC(=S)NC(=O)c3ccn(C)n3)c2n1,7.9µM*,20,?,7.9µM*,?
COc1ccc(C(=O)Nc2ccc(N3CCCC3)cc2)cc1Br,-9%,-10,?,-10%,?
SMILES,HT1080-NT tox,IL1B secr inh,TDP1 cell noCPT,HT1080 IDH1KD tx,TDP1 cell CPT
COC(=O)c1[nH]c2ccc(C)cc2c1NC(=O)Nc1ccc(OC)cc1,7%,17,-6%,2%,1%
Cc1c(O)ccc2c(CN(C)Cc3ccccc3)cc(=O)oc12,-15%,-7,18µM*,-21%,?
CSc1ccccc1NC(=S)NC1CCCC1,8%,9,10%,-1%,-4%
Nc1nc(-c2ccccc2)c(CCCNc2ccccc2)c(=O)[nH]1,-2%,5,?,-1%,?
COc1ccccc1N1CCN(C(=O)C(=O)c2cccc([N+](=O)[O-])c2)CC1,11%,29,?,10%,?
CC(C)Oc1cc(NC(=O)CS(=O)CC(=O)N(C)C)c(Cl)cc1Cl (centres undefined),8%,-11,-12%,8%,-1%
COc1cccc(C(=O)Nc2ccccc2C(=O)OCc2cc(=O)n3c(C)csc3n2)c1,.,.,-15%,.,13%
CCOc1cc(CN2CCN(CCc3ccccc3)C(CCO)C2)ccc1OC (centres undefined),-9%,-69*,?,-5%,?
CCC(=O)Nc1cccc2ccccc12,12%,2,-16%,10%,20%
COC(=O)c1ccccc1NC(=O)c1cc(-c2ccc(Cl)cc2)on1,.,.,-1%,.,-16%
Cc1ccc(S(=O)(=O)c2ccc(Oc3cccc(C)c3)cc2)cc1,-10%,-26,21µM*,-14%,?
C=CCC1NS(=O)(=O)O[C@H](CCCC)[C@@H]1O (some centres undefined),11%,28,2%,9%,-16%
CC(=O)Nc1ccc2c(c1)C(C)(C)C(C)N2C (centres undefined),10%,27,?,14%,16µM*
CC(=O)Nc1ccc(-c2ccnc3c2CC(C(=O)NCc2ccccc2)O3)cc1 (centres undefined),?,60,0.018µM*,?,0.023µM*
CSc1nc2ccccc2n1CC(=O)Nc1ccc(C)c(C)c1,-2%,-8,?,0%,?
CC(C)C(NC(=O)c1ccc(Cl)c([N+](=O)[O-])c1)C(=O)NCc1ccccn1 (centres undefined),8%,-12,-7%,13%,-2%
O=C(COC(=O)c1ccccc1O)NC12CC3CC(CC(C3)C1)C2,1%,1,18µM*,-3%,12µM*
O=C(Cn1c(-c2cccs2)cc2ccccc21)NCCCN1CCN(c2ccc(F)cc2)CC1,.,.,23µM*,.,23µM*
O=C(CCn1c(=S)oc2ccccc21)Nc1cccc(O)c1,15%,0,3%,11%,7%
O=C(Nc1ccc2oc(-c3cccnc3)nc2c1)c1ccc(-c2ccc(OC(F)(F)F)cc2)o1,.,.,21µM*,.,?

# Assay outcomes from PubChem.
